The supplement of paper PMC10849652
The full data set covers some 8,800 targets. This sample favours those with a hit. About 0.5% of all pairs of compound and target were hits.

Assays:
Assay in all cases: log2 fold change, soluble protein after heating vs DMSO (PISA); higher = thermal stabilisation; K562 lysate, 10 uM; active = over 0.2 and 3.5 SD of the protein, either way, in both replicates (recomputed)
[1] = compound: C1=CC=C(C=C1)[C@H](COC2=CC3=C(C=C2)NC(=O)N3)NC(=O)C4=CC=CN(C4=O)CC5=CC(=C(C=C5)F)F
Procedure, shortened: (§1)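 Pellets of K562 cells were dounce-homogenised in PBS pH 7.4 with 1 mM MgCl2, and the crude extract was held at 1 mg/mL protein for a 30 min treatment with 10 μM compound. Aliquots were heated for 3 min over 48°C-58°C and pooled before NP-40 was added to 0.5% at 4°C. The supernatant from 21,000xg for 90 min was quantified by TMTpro 16plex LC-MS/MS with channel sums equalised. Values are reported from duplicates as log-two fold change in thermal stability relative to solvent controls.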

[2] = compound: CC1=C(SC2=C1C(=N[C@H](C3=NN=C(N32)C)CC(=O)N)C4=CC=C(C=C4)Cl)C
Procedure, shortened: as §1

[3] = compound: CC1=C2C(=CC=C1)N=C(N(C2=O)C3=CC=CC=C3C)CN4C=NC5=C(N=CN=C54)N
Procedure, shortened: as §1

[4] = compound: Cc1sc2c(c1C)C(c1ccc(Cl)cc1)=N[C@@H](CC(=O)OC(C)(C)C)c1nnc(C)n1-2
Procedure, shortened: as §1

[5] = compound: c1ccc([C@@H]2C[C@H]2NC2CCNCC2)cc1
Procedure, shortened: as §1

Sequence of UniProt P20839 (P20839 whole entry, looked up): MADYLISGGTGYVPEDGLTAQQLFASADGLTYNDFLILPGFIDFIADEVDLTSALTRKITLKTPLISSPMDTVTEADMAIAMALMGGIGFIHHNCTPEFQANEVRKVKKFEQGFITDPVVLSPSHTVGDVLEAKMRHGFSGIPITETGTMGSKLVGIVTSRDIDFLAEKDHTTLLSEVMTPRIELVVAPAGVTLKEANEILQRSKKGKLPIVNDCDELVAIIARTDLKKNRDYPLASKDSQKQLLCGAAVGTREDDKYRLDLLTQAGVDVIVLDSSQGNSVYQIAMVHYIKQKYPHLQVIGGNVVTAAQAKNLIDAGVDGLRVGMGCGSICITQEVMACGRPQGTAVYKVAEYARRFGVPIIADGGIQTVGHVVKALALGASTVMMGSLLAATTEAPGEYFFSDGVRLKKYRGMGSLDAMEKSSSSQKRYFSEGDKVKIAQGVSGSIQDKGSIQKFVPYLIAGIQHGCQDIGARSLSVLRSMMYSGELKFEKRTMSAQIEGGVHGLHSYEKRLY
Sequence of UniProt P52655 (P52655 whole entry, looked up): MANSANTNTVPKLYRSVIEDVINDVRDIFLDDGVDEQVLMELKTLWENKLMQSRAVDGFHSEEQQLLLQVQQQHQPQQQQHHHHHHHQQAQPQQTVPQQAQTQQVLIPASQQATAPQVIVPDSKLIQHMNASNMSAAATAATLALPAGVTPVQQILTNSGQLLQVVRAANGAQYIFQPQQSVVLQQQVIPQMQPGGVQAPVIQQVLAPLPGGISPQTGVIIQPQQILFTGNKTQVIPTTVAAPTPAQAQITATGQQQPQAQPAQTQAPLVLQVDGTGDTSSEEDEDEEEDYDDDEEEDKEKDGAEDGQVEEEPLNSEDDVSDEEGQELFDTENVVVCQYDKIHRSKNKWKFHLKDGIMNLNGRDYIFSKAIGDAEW
Sequence of UniProt P17096 (P17096 whole entry, looked up): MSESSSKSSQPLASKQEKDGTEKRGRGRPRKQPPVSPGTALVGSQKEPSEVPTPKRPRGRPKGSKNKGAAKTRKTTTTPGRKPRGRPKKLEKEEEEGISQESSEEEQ
Sequence of UniProt P49915 (P49915 whole entry, looked up): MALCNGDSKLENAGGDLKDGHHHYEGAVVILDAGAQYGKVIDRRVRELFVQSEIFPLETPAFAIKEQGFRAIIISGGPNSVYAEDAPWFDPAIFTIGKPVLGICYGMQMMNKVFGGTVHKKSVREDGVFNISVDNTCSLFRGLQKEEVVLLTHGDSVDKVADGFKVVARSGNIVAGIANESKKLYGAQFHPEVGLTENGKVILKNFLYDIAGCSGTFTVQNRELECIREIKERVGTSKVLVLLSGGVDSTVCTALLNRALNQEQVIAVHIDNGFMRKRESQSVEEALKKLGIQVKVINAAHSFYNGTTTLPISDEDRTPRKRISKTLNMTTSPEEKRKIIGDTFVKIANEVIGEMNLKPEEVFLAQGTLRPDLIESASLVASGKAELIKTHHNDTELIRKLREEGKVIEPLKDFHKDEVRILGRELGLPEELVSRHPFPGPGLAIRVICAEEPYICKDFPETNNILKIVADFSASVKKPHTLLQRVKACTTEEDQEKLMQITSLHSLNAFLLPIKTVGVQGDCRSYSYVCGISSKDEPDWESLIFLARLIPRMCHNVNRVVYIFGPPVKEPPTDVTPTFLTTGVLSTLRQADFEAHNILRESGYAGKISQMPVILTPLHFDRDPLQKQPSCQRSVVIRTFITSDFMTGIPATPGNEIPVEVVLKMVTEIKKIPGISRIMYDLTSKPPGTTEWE
Sequence of UniProt Q9H4A5 (Q9H4A5 whole entry, looked up): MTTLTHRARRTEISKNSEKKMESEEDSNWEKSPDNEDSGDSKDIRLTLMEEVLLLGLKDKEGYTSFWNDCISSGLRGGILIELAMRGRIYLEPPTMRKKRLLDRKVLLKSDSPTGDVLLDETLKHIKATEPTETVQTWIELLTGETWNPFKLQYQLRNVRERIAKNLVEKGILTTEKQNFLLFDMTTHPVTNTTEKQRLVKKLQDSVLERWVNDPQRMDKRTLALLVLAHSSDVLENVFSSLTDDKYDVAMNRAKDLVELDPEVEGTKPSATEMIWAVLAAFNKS
Sequence of UniProt P50053 (P50053 whole entry, looked up): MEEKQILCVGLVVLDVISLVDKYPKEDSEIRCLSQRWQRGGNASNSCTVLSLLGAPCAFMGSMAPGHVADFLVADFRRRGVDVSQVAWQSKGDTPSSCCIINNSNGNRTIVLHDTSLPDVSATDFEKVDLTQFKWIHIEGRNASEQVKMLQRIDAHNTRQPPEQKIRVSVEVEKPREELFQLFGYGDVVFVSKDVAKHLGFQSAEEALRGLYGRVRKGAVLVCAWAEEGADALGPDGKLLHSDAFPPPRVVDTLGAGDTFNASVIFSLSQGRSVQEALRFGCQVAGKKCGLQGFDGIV
Sequence of UniProt Q6NT76 (Q6NT76 whole entry, looked up): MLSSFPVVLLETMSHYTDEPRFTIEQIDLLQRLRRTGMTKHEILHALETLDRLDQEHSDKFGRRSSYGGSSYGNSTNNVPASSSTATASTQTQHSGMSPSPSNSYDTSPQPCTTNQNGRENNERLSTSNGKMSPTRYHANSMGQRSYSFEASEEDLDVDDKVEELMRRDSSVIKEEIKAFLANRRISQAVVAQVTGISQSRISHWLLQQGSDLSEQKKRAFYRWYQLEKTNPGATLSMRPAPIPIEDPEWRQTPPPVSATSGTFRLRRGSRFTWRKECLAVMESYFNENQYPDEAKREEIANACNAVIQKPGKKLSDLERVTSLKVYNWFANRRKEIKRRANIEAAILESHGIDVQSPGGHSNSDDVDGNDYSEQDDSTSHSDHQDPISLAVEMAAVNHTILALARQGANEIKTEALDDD
Sequence of UniProt P41229 (P41229 whole entry, looked up): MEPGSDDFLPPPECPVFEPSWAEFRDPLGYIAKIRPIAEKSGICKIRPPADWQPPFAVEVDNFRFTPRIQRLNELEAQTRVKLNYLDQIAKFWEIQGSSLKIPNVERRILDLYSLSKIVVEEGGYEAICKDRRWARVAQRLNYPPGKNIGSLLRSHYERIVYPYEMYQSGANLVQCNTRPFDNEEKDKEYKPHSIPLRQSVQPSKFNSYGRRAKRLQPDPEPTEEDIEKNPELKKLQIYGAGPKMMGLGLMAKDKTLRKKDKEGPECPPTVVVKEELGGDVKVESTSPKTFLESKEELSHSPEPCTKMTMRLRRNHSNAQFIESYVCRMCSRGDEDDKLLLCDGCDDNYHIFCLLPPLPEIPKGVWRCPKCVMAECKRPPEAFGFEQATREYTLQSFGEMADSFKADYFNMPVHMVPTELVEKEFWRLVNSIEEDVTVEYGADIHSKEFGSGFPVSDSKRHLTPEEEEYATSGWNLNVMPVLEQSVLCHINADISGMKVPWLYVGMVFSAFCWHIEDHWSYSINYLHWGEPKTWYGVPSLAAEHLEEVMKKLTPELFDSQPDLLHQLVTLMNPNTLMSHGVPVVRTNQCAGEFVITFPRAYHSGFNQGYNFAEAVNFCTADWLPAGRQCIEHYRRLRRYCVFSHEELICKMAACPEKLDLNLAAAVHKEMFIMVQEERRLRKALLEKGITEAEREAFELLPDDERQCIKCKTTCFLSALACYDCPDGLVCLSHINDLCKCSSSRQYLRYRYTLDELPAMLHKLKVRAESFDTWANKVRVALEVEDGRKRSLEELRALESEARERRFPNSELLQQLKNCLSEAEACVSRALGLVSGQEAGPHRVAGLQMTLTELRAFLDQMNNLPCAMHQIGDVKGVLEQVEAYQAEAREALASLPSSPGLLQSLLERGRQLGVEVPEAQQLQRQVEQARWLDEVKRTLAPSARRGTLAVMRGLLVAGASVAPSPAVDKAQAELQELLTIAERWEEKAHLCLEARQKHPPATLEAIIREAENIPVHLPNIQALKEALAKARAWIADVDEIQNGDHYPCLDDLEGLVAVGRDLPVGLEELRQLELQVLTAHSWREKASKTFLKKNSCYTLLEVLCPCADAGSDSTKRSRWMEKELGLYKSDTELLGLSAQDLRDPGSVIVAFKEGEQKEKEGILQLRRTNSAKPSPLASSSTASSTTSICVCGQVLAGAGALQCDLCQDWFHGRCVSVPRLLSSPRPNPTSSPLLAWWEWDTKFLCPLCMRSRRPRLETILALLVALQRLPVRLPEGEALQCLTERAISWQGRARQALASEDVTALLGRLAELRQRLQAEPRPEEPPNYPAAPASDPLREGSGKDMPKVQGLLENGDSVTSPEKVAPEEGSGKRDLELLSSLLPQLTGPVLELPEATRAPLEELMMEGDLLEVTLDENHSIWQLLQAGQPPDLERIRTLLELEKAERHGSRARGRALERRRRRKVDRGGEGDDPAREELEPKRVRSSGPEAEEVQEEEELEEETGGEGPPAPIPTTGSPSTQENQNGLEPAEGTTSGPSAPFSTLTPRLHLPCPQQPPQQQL
Sequence of UniProt Q16836 (Q16836 whole entry, looked up): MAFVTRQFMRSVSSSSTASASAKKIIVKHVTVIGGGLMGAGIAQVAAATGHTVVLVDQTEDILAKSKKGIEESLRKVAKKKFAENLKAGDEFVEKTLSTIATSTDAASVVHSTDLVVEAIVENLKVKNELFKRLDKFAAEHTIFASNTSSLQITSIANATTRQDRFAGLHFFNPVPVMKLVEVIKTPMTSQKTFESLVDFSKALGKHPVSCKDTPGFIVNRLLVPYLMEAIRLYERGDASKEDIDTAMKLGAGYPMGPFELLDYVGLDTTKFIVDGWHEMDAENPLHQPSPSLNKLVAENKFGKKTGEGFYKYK
Sequence of UniProt Q14103 (Q14103 whole entry, looked up): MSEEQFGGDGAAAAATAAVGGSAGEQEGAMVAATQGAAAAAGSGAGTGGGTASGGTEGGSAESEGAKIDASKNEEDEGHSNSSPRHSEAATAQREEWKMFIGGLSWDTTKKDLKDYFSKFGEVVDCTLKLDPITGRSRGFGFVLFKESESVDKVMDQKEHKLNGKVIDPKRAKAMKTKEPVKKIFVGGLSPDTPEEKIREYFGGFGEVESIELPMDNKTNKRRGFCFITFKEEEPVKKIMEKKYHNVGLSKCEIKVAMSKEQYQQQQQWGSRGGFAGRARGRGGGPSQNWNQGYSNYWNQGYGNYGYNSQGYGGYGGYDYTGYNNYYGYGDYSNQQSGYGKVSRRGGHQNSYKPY

| Target | log2 fold change [1] | log2 fold change [2] | log2 fold change [3] | log2 fold change [4] | log2 fold change [5] |
| --- | --- | --- | --- | --- | --- |
| INTS8 (UniProt Q75QN2) | 0.021 (inactive) | -0.085 (inactive) | -0.002 (inactive) | 0.023 (inactive) | 0.081 (inactive) |
| ILKAP (UniProt Q9H0C8) | -0.004 (inactive) | -0.004 (inactive) | -0.013 (inactive) | 0.013 (inactive) | 0.009 (inactive) |
| ITM2B (UniProt Q9Y287) | -0.019 (inactive) | -0.032 (inactive) | 0.43 (active) | 0.058 (inactive) | -0.027 (inactive) |
| HNRNPL, A0A3B3ITJ4 | -0.063 (inactive) | -0.011 (inactive) | – | – | – |
| IRF2BPL (UniProt Q9H1B7) | 0.055 (inactive) | -0.057 (inactive) | 0 (inactive) | 0.047 (inactive) | -0.134 (inactive) |
| HSPA8 (UniProt E9PK54) | 0.065 (inactive) | -0.031 (inactive) | -0.031 (inactive) | -0.046 (inactive) | -0.125 (inactive) |
| GOLPH3L (UniProt Q9H4A5) | -0.046 (inactive) | 0.005 (inactive) | 0.022 (inactive) | -0.009 (inactive) | 0.021 (inactive) |
| IARS2 (UniProt Q9NSE4) | 0.004 (inactive) | 0.013 (inactive) | -0.006 (inactive) | 0.028 (inactive) | 0.119 (inactive) |
| ISY1 isoform 1 (UniProt Q9ULR0) | 0.016 (inactive) | 0 (inactive) | 0.001 (inactive) | -0.12 (inactive) | -0.004 (inactive) |
| HNRNPL (UniProt P14866) | -0.01 (inactive) | -0.024 (inactive) | 0.04 (inactive) | 0.039 (inactive) | 0.071 (inactive) |
| KCT2 (UniProt Q8NC54) | 0.069 (inactive) | -0.008 (inactive) | -0.05 (inactive) | -0.033 (inactive) | -0.173 (inactive) |
| HMGA1 (UniProt P17096) | 0.009 (inactive) | 0.024 (inactive) | 0.011 (inactive) | -0.031 (inactive) | -0.135 (inactive) |
| GSK3B isoform 2 (UniProt P49841) | 0.036 (inactive) | -0.003 (inactive) | -0.042 (inactive) | 0.029 (inactive) | -0.074 (inactive) |
| HSPA14 (UniProt Q0VDF9) | 0 (inactive) | 0.011 (inactive) | -0.004 (inactive) | 0.025 (inactive) | 0.017 (inactive) |
| HMGCS1 (UniProt Q01581) | 0.043 (inactive) | -0.022 (inactive) | 0.02 (inactive) | 0.003 (inactive) | -0.009 (inactive) |
| GON4L (UniProt Q3T8J9) | 0.027 (inactive) | 0 (inactive) | 0.008 (inactive) | 0.003 (inactive) | 0.466 (active) |
| GSTM4 (UniProt Q03013) | -0.04 (inactive) | -0.053 (inactive) | 0.03 (inactive) | 0.09 (inactive) | -0.016 (inactive) |
| HAUS6 (UniProt Q7Z4H7) | 0 (inactive) | -0.012 (inactive) | 0.021 (inactive) | 0.005 (inactive) | 0.041 (inactive) |
| HELQ (UniProt Q8TDG4) | 0.033 (inactive) | 0.028 (inactive) | 0.005 (inactive) | -0.004 (inactive) | -0.074 (inactive) |
| KCTD20 (UniProt Q7Z5Y7) | -0.031 (inactive) | -0.011 (inactive) | 0.097 (inactive) | -0.009 (inactive) | 0.078 (inactive) |
| GMPS (UniProt P49915) | -0.014 (inactive) | -0.001 (inactive) | 0.02 (inactive) | 0.019 (inactive) | 0.088 (inactive) |
| GTF2A1 (UniProt P52655) | 0.025 (inactive) | -0.033 (inactive) | -0.01 (inactive) | -0.057 (inactive) | 0.202 (inactive) |
| HNRNPD isoform 3 (UniProt Q14103) | -0.087 (inactive) | -0.145 (inactive) | 0 (inactive) | -0.096 (inactive) | -0.003 (inactive) |
| IMPACT (UniProt Q9P2X3) | 0.093 (inactive) | -0.07 (inactive) | -0.18 (inactive) | -0.067 (inactive) | -0.13 (inactive) |
| HK1 isoform 2 (UniProt P19367) | -0.017 (inactive) | 0.017 (inactive) | -0.002 (inactive) | 0.016 (inactive) | 0.016 (inactive) |
| KDM5C (UniProt P41229) | -0.01 (inactive) | 0 (inactive) | 0.008 (inactive) | -0.01 (inactive) | 0.032 (inactive) |
| HDLBP, A0A024R4E5 | -0.024 (inactive) | -0.013 (inactive) | 0.017 (inactive) | -0.018 (inactive) | 0.008 (inactive) |

| Target | log2 fold change [1] | log2 fold change [2] | log2 fold change [3] | log2 fold change [4] | log2 fold change [5] |
| --- | --- | --- | --- | --- | --- |
| GSK3A (UniProt P49840) | -0.041 (inactive) | 0.03 (inactive) | -0.059 (inactive) | 0.036 (inactive) | -0.044 (inactive) |
| HMGN5 (UniProt Q5JSK9) | -0.067 (inactive) | 0.015 (inactive) | – | – | – |
| H2AFY (UniProt O75367) | -0.035 (inactive) | 0.045 (inactive) | 0.026 (inactive) | 0.296 (active) | -0.045 (inactive) |
| HMBOX1 isoform 5 (UniProt Q6NT76) | 0.016 (inactive) | -0.008 (inactive) | 0.055 (inactive) | 0.027 (inactive) | -0.114 (inactive) |
| HNRNPM (UniProt P52272) | -0.099 (inactive) | 0.034 (inactive) | 0.041 (inactive) | -0.025 (inactive) | 0.014 (inactive) |
| GTF3C5 isoform 3 (UniProt Q9Y5Q8) | -0.024 (inactive) | 0.001 (inactive) | 0.019 (inactive) | 0.056 (inactive) | 0.016 (inactive) |
| HNRNPM (UniProt M0QZM1) | -0.093 (inactive) | -0.092 (inactive) | -0.01 (inactive) | 0.152 (inactive) | – |
| HLCS (UniProt P50747) | -0.027 (inactive) | 0.027 (inactive) | 0.011 (inactive) | -0.006 (inactive) | 0.038 (inactive) |
| HK2 (UniProt P52789) | -0.021 (inactive) | -0.016 (inactive) | 0.043 (inactive) | 0.019 (inactive) | 0.063 (inactive) |
| GTF2H4 (UniProt Q92759) | -0.08 (inactive) | 0.044 (inactive) | 0.039 (inactive) | 0.015 (inactive) | 0.02 (inactive) |
| IFITM3 (UniProt Q01628) | -0.011 (inactive) | -0.078 (inactive) | -0.118 (inactive) | -0.088 (inactive) | 0.026 (inactive) |
| IRAK1 (UniProt P51617) | -0.146 (inactive) | -0.028 (inactive) | -0.001 (inactive) | 0.004 (inactive) | 0.026 (inactive) |
| HMGN4 (UniProt O00479) | -0.137 (inactive) | -0.395 (inactive) | -0.186 (inactive) | 0.297 (inactive) | 0.513 (inactive) |
| HDAC2 (UniProt Q92769) | 0.004 (inactive) | 0.002 (inactive) | -0.017 (inactive) | 0.02 (inactive) | -0.004 (inactive) |
| ITPKA (UniProt P23677) | -0.022 (inactive) | 0.006 (inactive) | -0.017 (inactive) | -0.012 (inactive) | -0.013 (inactive) |
| H4C1 (UniProt P62805) | -0.063 (inactive) | 0.037 (inactive) | -0.031 (inactive) | 0.664 (active) | 0.125 (inactive) |
| GLUL (UniProt P15104) | -0.011 (inactive) | -0.063 (inactive) | -0.085 (inactive) | 0.031 (inactive) | 0.053 (inactive) |
| HNRNPUL1 (UniProt Q9BUJ2) | 0.043 (inactive) | -0.022 (inactive) | -0.028 (inactive) | -0.003 (inactive) | -0.006 (inactive) |
| IGF2BP2 (UniProt Q9Y6M1) | -0.041 (inactive) | -0.004 (inactive) | 0.012 (inactive) | 0.022 (inactive) | 0.008 (inactive) |
| GTF2I (UniProt P78347) | -0.026 (inactive) | 0 (inactive) | 0.009 (inactive) | 0.015 (inactive) | 0.061 (inactive) |
| HEATR6 (UniProt Q6AI08) | -0.039 (inactive) | -0.086 (inactive) | 0.05 (inactive) | 0.008 (inactive) | 0.014 (inactive) |
| IARS (UniProt P41252) | -0.027 (inactive) | 0.026 (inactive) | 0.025 (inactive) | 0.066 (inactive) | 0.047 (inactive) |
| IMPDH1 isoform 6 (UniProt P20839) | -0.008 (inactive) | 0.025 (inactive) | -0.009 (inactive) | 0.053 (inactive) | -0.051 (inactive) |
| ISCA1 isoform 2 (UniProt Q9BUE6) | 0.005 (inactive) | -0.03 (inactive) | 0.016 (inactive) | -0.021 (inactive) | 0.099 (inactive) |
| GTPBP2 (UniProt Q9BX10) | 0.019 (inactive) | 0.021 (inactive) | 0.025 (inactive) | 0.049 (inactive) | 0.034 (inactive) |
| HADH isoform 2 (UniProt Q16836) | 0.012 (inactive) | 0.004 (inactive) | -0.047 (inactive) | 0.013 (inactive) | 0.086 (inactive) |
| KHK isoform 2 (UniProt P50053) | -0.01 (inactive) | 0.034 (inactive) | -0.003 (inactive) | -0.137 (inactive) | 0.142 (inactive) |
